The whole screen tested about 2,100 compounds, of which about 940 (45%) were called active. Roughly 48% stayed inconclusive and do not appear here. Calls come from the whole dose curve; as a rule, active = well fitted inhibition curve with a large enough effect; inconclusive = small, poorly fitted or top-dose-only effect; inactive = no such curve, though single readings can be large or run the other way. So high a share suggests a set chosen from earlier hits. The list shows a part of the results.
Potency is the fitted concentration of half-maximal effect.

The assay in a line: Confirmatory qHTS for Inhibitors of ATXN expression. Note: nearly all actives have a fitted effect of over 65% in size. Conditions: ATXN2-luciferase reporter cells, luminescence, 24 h; series mostly up to 11.5 µM. The gist of the method:
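Cells carrying ATXN2-luciferase reporter exposed 24 h at 37 C to compound. Viability then read by CellTiter-Fluor (25 uM GF-AFC, 30 min), followed by SteadyGlo luminescence; medium-only wells set 100% inhibition.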
Background: In qHTS, concentration-response curves come from the screen itself.
Consider `CCCC(=O)Nc1c(C(=O)OCC)[nH]c2ccccc12`, for which the Potency entry was “inactive”.

As to `CCN1C(=O)/C(=C/c2nc3ccccc3c(=O)n2-c2ccccc2)c2ccccc21`, the Potency is 25.1 µM (active).

In the case of `CN(CC(=O)NCc1ccc(F)cc1)CC(=O)Nc1ccc(Cl)c(C(F)(F)F)c1`, the Potency was 25.1 µM (active).

As to `COc1cccc(OC)c1C(=O)OCC(=O)NC(=O)NCc1ccccc1`, the Potency result was “inactive”.

As to `CCN1CCN(c2ccc(S(=O)(=O)N3CCCCC3)cc2NC(=O)c2ccc([N+](=O)[O-])s2)CC1`, the Potency is 3.16 µM (active).

For the compound `COc1ccc2nc(C)cc(NCc3cccc(C(F)(F)F)c3)c2c1`, the Potency is 14.1 µM (active).

Turning to `NS(=O)(=O)c1ccc(CCNC(=O)COC(=O)/C=C/c2cc(Br)ccc2F)cc1`, the Potency result is “inactive”.

For the compound `O=C(CSc1n[nH]c(-c2ccccn2)n1)Nc1ccc(F)cc1`, the Potency is 8.91 µM (active).

`CCOC(=O)c1cnc(-n2nc(C)cc2C)nc1NNc1cc(C)nc(-c2ccccc2)n1`: the Potency was 3.55 µM (active).

Regarding `Cc1ccc(C)n1-c1ccc(C(=O)N2CCC(C(N)=O)CC2)cc1`, the Potency result was “inactive”.

For the compound `S=C(NCCCN1CCOCC1)N1CCN(c2nc(-c3ccccc3)cs2)CC1`, the Potency is 11.2 µM (active).

`COC1=C(c2ccccc2)C(=O)c2ccccc2C1=O`: the Potency result was “inactive”.

Regarding `NC(=O)c1c(NC(=O)c2ccc(S(=O)(=O)N3CCOCC3)cc2)sc2c1CCCCC2`, the Potency entry is “inactive”.

Turning to `Cn1c(-[n+]2c(-c3ccccc3)cc(-c3ccccc3)cc2-c2ccccc2)nc2c([N+](=O)[O-])cccc21`, the Potency entry was “inactive”.

As for `CCn1c(/C=C/c2ccc([N+](=O)[O-])o2)nc2ccccc2c1=O`, the Potency was 7.08 µM (active).

For `Cc1cccc2sc(NNC(=O)c3ccc(S(=O)(=O)N4CC(C)CC(C)C4)cc3)nc12` (centres undefined), the Potency was 2 µM (active).

On to `CCOC(=O)c1ccc(NC(=O)c2nc[nH]c2C(=O)N[C@H](C)c2ccccc2)cc1`, for which the Potency result is “inactive”.

Turning to `O=C(CNS(=O)(=O)c1ccc([N+](=O)[O-])cc1)N/N=C/c1ccc(O)cc1O`, the Potency is 3.16 µM (active).

With `CCOC(=O)Cn1cc(C(=O)c2ccco2)c2ccccc21`, the Potency result was “inactive”.

In the case of `Cc1cccn2c(=O)c3cc(C(=O)NCCN4CCOCC4)c(=N)n(Cc4ccc(F)cc4)c3nc12`, the Potency was 7.08 µM (active).

On to `O=c1c2c(nc3c(-c4ccc(Cl)cc4)c[nH]n13)CCCC2`, for which the Potency is 1.26 µM (active).

For `CCN1CCN(C(c2ccc(C(F)(F)F)cc2)c2ccc3cccnc3c2O)CC1` (centres undefined), the Potency is 3.55 µM (active).

As to `COc1cccc(/C=N/NC(=O)c2ccc(=O)n(C)c2)c1O`, the Potency is 15.8 µM (active).

As to `Cc1ccccc1N=Nc1ccc(O)c2ncccc12`, the Potency was 1.41 µM (active).

As for `O=[N+]([O-])c1ccc(/C=N/N=C/c2ccc([N+](=O)[O-])o2)o1`, the Potency was 6.31 µM (active).

Take `Cc1ccccc1C(=O)N1CCN(c2ccc(NC(=O)c3ccc4c(c3)OCCO4)cc2)CC1`: the Potency is 3.98 µM (active).

For the compound `Cc1csc2ncnc(NC3CCN(Cc4ccccc4)CC3)c12`, the Potency is 0.794 µM (active).

For the compound `COc1ccccc1CNc1nc(NCc2cccc(OC)c2OC)c2sccc2n1`, the Potency is 25.1 µM (active).

As to `Cc1cnc(NC(=O)CN2CCN(c3ccccn3)CC2)s1`, the Potency is 5.62 µM (active).

With `C/C(=N\NC(=O)C1COc2ccccc2O1)c1ccccn1` (centres undefined), the Potency was 0.631 µM (active).

Take `O=C(Nc1nc(-c2ccccn2)cs1)c1ccc(F)c(S(=O)(=O)N2CCOCC2)c1`: the Potency is 1.78 µM (active).

In the case of `O=C(CN1CCCC1)N/N=C/c1c(O)ccc2ccccc12`, the Potency is 1.78 µM (active).

Turning to `C=CCN(C(=O)CSc1nc2c(sc3ccccc32)c(=O)n1CCN(CC)CC)c1ccccc1`, the Potency was 28.2 µM (active).

`O=C(Nc1ccccc1C(=O)Nc1nnc(C(F)(F)F)s1)c1ccccc1Cl`: the Potency is 3.55 µM (active).

Regarding `Cc1nc(-c2ccc(F)cc2)c(CC(=O)N(C)CC(=O)Nc2ccc(Cl)c(C(F)(F)F)c2)s1`, the Potency was 25.1 µM (active).

On to `CCCC1CCC(c2ccc(C(=O)NN)cc2)CC1` (centres undefined), for which the Potency was 2.82 µM (active).

For `O=c1cc(N2CCN(c3cccc(Cl)c3)CC2)[nH]c(=O)n1C1CCCCC1`, the Potency is 0.355 µM (active).

Regarding `CC(C)(C)S(=O)(=O)/C(C#N)=N/Nc1ccc(Cl)cc1`, the Potency is 20 µM (active).

Regarding `CC(=O)NC(C)c1cc(Cl)c2cccnc2c1O` (centres undefined), the Potency was 3.98 µM (active).

In the case of `CC(C)Cn1c(/C=N/Nc2nc3ccccc3[nH]2)nc2ccccc21`, the Potency is 8.91 µM (active).

`CC(C)C(=O)NC(c1ccccc1)c1cc([N+](=O)[O-])c2cccnc2c1O` (centres undefined): the Potency is 10 µM (active).

Turning to `C/C(=N\NC(=O)C1CCCN(S(=O)(=O)c2ccccc2)C1)c1ccccn1` (centres undefined), the Potency was 0.794 µM (active).

Turning to `O=C(Nc1ccc(Cl)c(Cl)c1)Nc1nnc(CSc2ccccc2)s1`, the Potency is 1.78 µM (active).

Regarding `Cc1cc(C)cc(C(=O)NC(=S)Nc2ccc(-c3cc4ccccc4oc3=O)cc2)c1`, the Potency was 4.47 µM (active).

Consider `COc1cccc2c1C(=O)c1c(O)c3c(c(O)c1C2=O)C[C@](O)(C(C)=O)C[C@H]3O[C@@H]1C[C@@H](N)[C@@H](O)[C@@H](C)O1`, for which the Potency is 0.282 µM (active).

`CC(=O)Nc1cccc(-c2ccnc3c2CC(C)(C(=O)Nc2ccc(Cl)cc2)O3)c1` (centres undefined): the Potency was 10 µM (active).

For the compound `O=C(N/N=C\c1c(O)ccc2ccccc12)c1cncc(Br)c1`, the Potency was 0.251 µM (active).

Take `Nc1nc(N)c2cc(Sc3ccc4ccccc4c3)ccc2n1`: the Potency was 28.2 µM (active).

For `O=C(N/N=C/c1ccccc1O)C1SCCCS1`, the Potency is 14.1 µM (active).

On to `COc1ccccc1N1CCN(C(=O)c2cc3c(C)nc4ccccc4c3o2)CC1`, for which the Potency is 3.55 µM (active).

On to `Cc1ccc(S(=O)(=O)Nc2cccc3cccnc23)cc1`, for which the Potency is 8.91 µM (active).

Turning to `Cc1cc(C)cc(NC(=O)c2ccc([N+](=O)[O-])o2)c1`, the Potency is 2.82 µM (active).

Consider `CC(=O)Nc1ccc(Nc2c3ccccc3nc3ccccc23)cc1`, for which the Potency was 3.55 µM (active).

`CC(Oc1ccc(Cl)cc1)C(=O)NNC(=S)NC(=O)c1ccco1` (centres undefined): the Potency was 14.1 µM (active).

On to `CSc1cccc(NC(=O)c2ccc(CN3CCc4ccccc4C3)cc2)c1`, for which the Potency was 4.47 µM (active).

For `Cc1cc(C)cc(NC(=O)CCc2nc3sc4c(c3c(=O)[nH]2)CCCC4)c1`, the Potency was 0.708 µM (active).

With `O=[N+]([O-])c1ccc(O)c(/C=N/Nc2ncnc3c2cnn3-c2ccccc2)c1`, the Potency is 1.26 µM (active).

As to `O=C(Cn1cnc([N+](=O)[O-])c1)Nc1cc(Oc2ccc(Cl)cc2Cl)cc([N+](=O)[O-])c1`, the Potency was 2.82 µM (active).

For the compound `O=C(Nc1nc(-c2ccccn2)cs1)c1ccccc1-n1cnnn1`, the Potency is 2 µM (active).

The values are drawn from PubChem BioAssay AID1745848 (National Center for Advancing Translational Sciences (NCATS), 2022).
